NTMT1 inh – Primary qHTS for Inhibitors of N-terminal methyltransferase 1 (NTMT1): MTaseGlo Assay; NTMT1 MTase-Glo SAH luminescence, purified enzyme; AID 1645870, 2021; N-terminal Xaa-Pro-Lys N-methyltransferase 1 (Homo sapiens), Q9BV86; actives 2.5% (n = 59,000); Potency, µM (highest dose often 114 µM), for inactives: at the highest dose activity change, negative = inhibition, actives largely listed as inhibitors;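 note: plate controls were DMSO vehicle for no effect and no enzyme for full effect; nearly all actives have a fitted effect of over 65% in size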
Target sequence (Q9BV86 whole entry, looked up): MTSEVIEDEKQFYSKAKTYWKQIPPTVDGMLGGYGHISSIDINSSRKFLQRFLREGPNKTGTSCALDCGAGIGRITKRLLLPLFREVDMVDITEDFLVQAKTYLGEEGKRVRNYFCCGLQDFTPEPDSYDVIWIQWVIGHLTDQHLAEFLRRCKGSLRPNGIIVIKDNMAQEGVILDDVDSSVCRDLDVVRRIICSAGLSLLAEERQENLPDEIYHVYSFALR
OvCa metastasis – Primary qHTS assay for Inhibitors of ovarian cancer metastasis using an organotypic tumor microenvironment (TME) model. AID 1963576, 2024. Potency, µM (doses to about 45.8 µM), without a hit: at the highest dose activity change, negative = inhibition, usual class: inhibitors. actives 0.1% (n = 46,000). SKOV3ip1-GFP adhesion/invasion on 3D omental model, fluorescence;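 note: plate controls were DMSO wells for no effect and tomatine positive control wells for full effect; nearly all actives have a fitted effect of over 65% in size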
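Adhesion/invasion was scored as fixed GFP-labeled SKOV3ip1 cell counts (488/509 nm), normalized to DMSO and tomatine controls. Cancer cells in serum-free medium, with four compound doses (0.36-46 umol/L), sat 2 hr at RT then 16 hr at 37 C on a 48 hr fibroblast/mesothelial/ECM culture.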
p53null 32C tox – qHTS Screen for Compounds that Selectively Target Cancer Cells with p53 Mutations: Cytotoxicity of p53 Null Cells at the Permissive Temperature | AID 903, 2007 | actives 0.62% (n = 55,000) | Potency, µM (doses to about 46.1 µM), without a hit: top-dose activity change, negative = cytotoxicity, usual class: cytotoxic | H1299-neo p53 null cells, ATP luminescence, 24 h, 32C;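 note: 0% = DMSO only and -100% = full killing by 100 µM tamoxifen; nearly all actives have a fitted effect of over 55% in size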
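H1299-neo, 600 cells/well; overnight 37C; cpd up to 46 uM, 24 h at 32C; ATPlite luminescence after 20 min RT; normalized to DMSO (0%) and tamoxifen 100 uM (100% kill); Hill-fit AC50.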
p53null 39C kill – qHTS Screen for Compounds that Selectively Target Cancer Cells with p53 Mutations: Cytotoxicity of p53 Null Cells at the Nonpermissive Temperature; H1299 p53-null (neo) cells, 39C, ATPlite viability, 24 h; actives 0.97% (n = 55,000); Potency, µM (highest dose often 46.1 µM), inactives show at the top dose activity, negative = cell killing, most hits filed as cytotoxic; AID 904, 2007;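 note: 0% = DMSO only and -100% = full killing by 100 µM tamoxifen; nearly all actives have a fitted effect of over 50% in size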
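Following overnight plating at 37C (600 cells/well), H1299-neo or H1299-p53A138V cells are dosed up to 46 uM. Incubation lasts 24 hr at 39C before ATP detection.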
* = called active by the depositor; ! = a repeat was not active; [ ] = dose if it differs, or a comment. Shown is part of a subset that was picked to be rich in hits. Calls come from the whole dose curve; as a rule, active = well fitted curve in the direction sought with a large enough effect; inconclusive = small, poorly fitted or top-dose-only effect, or another doubt; inactive = no such curve, though single readings can be large; an effect the other way counts as inactive or inconclusive. Potency is the fitted concentration of half-maximal effect.

How did C1=C/COCc2cc(ccc2OCCN2CCCC2)Nc2nccc(n2)-c2cccc(c2)COC/1 do in these assays?
NTMT1 inh: 25µM*

How did COc1ccc(NC(=O)CSc2nnc(NC(=O)Nc3ccc(OC)cc3)s2)cc1 do in these assays?
NTMT1 inh: -6%; OvCa metastasis: -21%; p53null 32C tox: inconclusive; p53null 39C kill: 22%

What do the screens show for `O=C(c1ccc(F)cc1)N1c2nc(-c3ccco3)nn2C2(CCCCC2)[C@@H]2CCCC[C@@H]21`?
NTMT1 inh: -17%; OvCa metastasis: inactive; p53null 32C tox: 2%; p53null 39C kill: -8%

Results for Cc1ccc(C)c(N2CCN(CCCNC(=O)c3cnn(-c4cccc(Cl)c4)c3C3CCN(C(=O)OC(C)(C)C)CC3)CC2)c1 ?
NTMT1 inh: 3%; OvCa metastasis: inactive; p53null 32C tox: -22%; p53null 39C kill: inconclusive

Results for S=P(N1CC1)(N1CC1)N1CC1 ?
NTMT1 inh: 16µM*!; OvCa metastasis: -6%

What do the screens show for `N[C@@H]1CN(c2c(F)cc3c(=O)c(C(=O)O)cn([C@@H]4C[C@@H]4F)c3c2Cl)CC12CC2`?
NTMT1 inh: 15%

How did Cc1cc(-c2nnc3n2CCCCC3)c(C)n1-c1ccc(C(C)(C)C)cc1 do in these assays?
NTMT1 inh: 30%

What do the screens show for `Cc1ccc(C)c(NC(=O)c2nc(S(=O)(=O)Cc3ccc(F)cc3)ncc2Cl)c1`?
NTMT1 inh: 21%; OvCa metastasis: 11µM*; p53null 32C tox: -1%; p53null 39C kill: inconclusive

How did c1ccc(CNCc2ccc(CN3CCCNCCNCCCNCC3)cc2)nc1 do in these assays?
NTMT1 inh: 23%

Results for COc1ccc2c(C)cc(SCC(=O)Nc3nsc(-c4ccccc4C)n3)nc2c1 ?
NTMT1 inh: 5%; OvCa metastasis: -10%; p53null 32C tox: -2%; p53null 39C kill: -1%

What do the screens show for `O[C@@H](COc1cccc2ncccc12)CN1CCN(C2c3ccccc3[C@@H]3[C@H](c4ccccc42)C3(F)F)CC1` (stereo partly drawn)?
NTMT1 inh: 79µM*!; OvCa metastasis: -20%

How did COc1ccc2oc(=O)c(C(=O)Nc3cccc(C(=O)O)c3)cc2c1 do in these assays?
NTMT1 inh: -9%; OvCa metastasis: 6%; p53null 32C tox: 10µM*; p53null 39C kill: 7.9µM*

Results for COc1cc(Cl)c(C)cc1NC(=O)CSc1ncc(S(=O)(=O)c2ccc(C(C)(C)C)cc2)c(=O)[nH]1 ?
NTMT1 inh: 18µM*; OvCa metastasis: -2%; p53null 32C tox: 16%; p53null 39C kill: 3%

What do the screens show for `CCc1ccc(-n2nc(CO)c(C(=O)NC)n2)cc1`?
NTMT1 inh: -12%; OvCa metastasis: 7%; p53null 32C tox: inconclusive; p53null 39C kill: 20µM*

Results for COC(=O)c1c(NC(=O)CCCOc2cccc(C)c2)sc2c1CCC2 ?
NTMT1 inh: -10%; OvCa metastasis: -2%; p53null 32C tox: 0%; p53null 39C kill: 2%

What do the screens show for `O=C(Nc1sc2c(c1C(=O)Nc1cccc(Cl)c1)CCCC2)c1cccs1`?
NTMT1 inh: 25µM*; OvCa metastasis: inactive; p53null 32C tox: 3%; p53null 39C kill: 4%

How did CC(C)(C)c1ccc(S(=O)(=O)c2cnc(SCC(=O)Nc3ccc(F)c(Cl)c3)[nH]c2=O)cc1 do in these assays?
NTMT1 inh: 25µM*; OvCa metastasis: -8%; p53null 32C tox: 1%; p53null 39C kill: inconclusive

Results for COc1cc2ncc(-c3ccccc3)nc2cc1OC ?
NTMT1 inh: -4%[57.5 µM]

What do the screens show for `COC(=O)c1c(NC(=O)CCCOc2ccc(C)cc2)sc2c1C(C(=O)OC)CC2` (stereo not drawn)?
NTMT1 inh: 18µM*; OvCa metastasis: -4%; p53null 32C tox: 11%; p53null 39C kill: 21%

Results for Cc1csc(CNc2ncnc3ccc(-c4ccc5c(c4)OCO5)cc23)c1 ?
NTMT1 inh: 2%[57.5 µM]

How did COc1ccc2nc3n[nH]c(C)c3c(NCCOCCO)c2c1 do in these assays?
NTMT1 inh: 20µM*!

Results for Cc1ccc(OCC(O)Cn2c(=N)n(CCN3CCCCC3)c3ccccc32)cc1 (stereo not drawn) ?
NTMT1 inh: inconclusive; OvCa metastasis: 8.9µM*; p53null 32C tox: -3%; p53null 39C kill: 13µM*

What do the screens show for `CCOC(=O)c1ccc(-c2ccc(/C=C(\C#N)c3nc4ccc(C)cc4[nH]3)o2)cc1`?
NTMT1 inh: inconclusive; OvCa metastasis: 3.2µM*; p53null 32C tox: inconclusive; p53null 39C kill: 6.3µM*

Results for Cc1nn(C(C)C(=O)NC2CCC(C)CC2)c(=O)c2c1sc1ccccc12 (stereo not drawn) ?
NTMT1 inh: -4%; OvCa metastasis: inactive; p53null 32C tox: inconclusive; p53null 39C kill: 20µM*

How did Cc1ccc(/C=C/c2nc3ccccc3n2S(=O)(=O)c2ccc(Br)cc2)cc1 do in these assays?
NTMT1 inh: inconclusive; OvCa metastasis: inactive; p53null 32C tox: 6.3µM*; p53null 39C kill: 23%

Results for Clc1ccc(Nc2nc(-c3ccccc3)c3ccccc3n2)c(Cl)c1 ?
NTMT1 inh: 8%; OvCa metastasis: 3%; p53null 32C tox: 4%; p53null 39C kill: -8%

How did Oc1ccc(/C=C/c2cc(O)cc(O)c2)cc1 do in these assays?
NTMT1 inh: 45µM*!

Results for CC(NC(=O)Cc1cc(F)cc(F)c1)C(=O)NC1C(=O)N(C)c2ccccc2-c2ccccc21 (stereo not drawn) ?
NTMT1 inh: 5%[57.5 µM]

How did Cc1ccc(NS(=O)(=O)c2cccc(C#N)c2)c2[nH]cc(C#N)c12 do in these assays?
NTMT1 inh: 13%

Results for CCCN(CCC)CC(O)Cn1cc(/C=C/C(=O)c2ccc(OCC)cc2)c2ccccc21 (stereo not drawn) ?
NTMT1 inh: -4%; OvCa metastasis: -19%; p53null 32C tox: inconclusive; p53null 39C kill: 20µM*

How did Cc1nn(CC(=O)NC2CCC(C)CC2)c(=O)c2c1sc1ccccc12 (stereo not drawn) do in these assays?
NTMT1 inh: 9%; OvCa metastasis: 9%; p53null 32C tox: 2%; p53null 39C kill: -23%

How did CC[C@@H]1C=C(C)C[C@H](C)C[C@H](OC)[C@H]2O[C@@](O)(C(=O)C(=O)N3CCCC[C@@H]3C(=O)O[C@H](C(C)=C[C@@H]3CC[C@H](Cl)[C@H](OC)C3)[C@H](C)[C@@H](O)CC1=O)[C@H](C)C[C@H]2OC do in these assays?
NTMT1 inh: inconclusive; OvCa metastasis: -3%

Results for Cc1csc(CNc2ncnc3ccc(-c4ccc5c(c4)OCO5)cc23)n1 ?
NTMT1 inh: -27%

How did Clc1cccc(-n2ncc3c(NCCCN4CCOCC4)ncnc32)c1 do in these assays?
NTMT1 inh: 50µM*; OvCa metastasis: inconclusive; p53null 32C tox: -9%; p53null 39C kill: 9%

Results for O=C(CSc1nc2c(oc3ccccc32)c(=O)[nH]1)Nc1cccc(Cl)c1 ?
NTMT1 inh: inconclusive; OvCa metastasis: inactive; p53null 32C tox: 10µM*; p53null 39C kill: 10µM*

How did CCCCn1c(CNC(=O)c2ccc(OC)cc2)nnc1SCC(=O)Nc1ccc(OC)cc1 do in these assays?
NTMT1 inh: inconclusive; OvCa metastasis: 24%; p53null 32C tox: -2%; p53null 39C kill: -14%

What do the screens show for `CCc1ccc(NC(=O)Cn2c(=O)n(-c3ccccc3)c(=O)c3ccc(C(=O)NCc4ccc5c(c4)OCO5)cc32)cc1`?
NTMT1 inh: 10%; OvCa metastasis: -2%; p53null 32C tox: -14%; p53null 39C kill: -15%

Source: PubChem
